This note sets out measurements from ChEMBL document CHEMBL1961873, “Compounds: GSK PKIS; Assays: Nanosyn kinase panel” (2012).

As usually defined, the inhibition is the relative decrease from the control value, in per cent.

The target of assay [1] is Serine/threonine-protein kinase MRCK alpha (Homo sapiens) (UniProt Q5VT25). The following applies: at 0.1 µM.
Assay [2] shares this target. The following applies: at 1 µM.
Assay [3] concerns the target Serine/threonine-protein kinase MRCK beta (Homo sapiens) (UniProt Q9Y5S2). The following applies: at 0.1 µM.
Assay [4] has the same target. The following applies: at 1 µM.
The target in assay [5] is Ribosomal protein S6 kinase alpha-5 (Homo sapiens) (UniProt O75582). The following applies: at 0.1 µM.
Assay [6] has the same target. Particulars: at 1 µM.
The target in assay [7] is Ribosomal protein S6 kinase alpha-4 (Homo sapiens) (UniProt O75676). Particulars: at 0.1 µM.
For assay [8] the target is unchanged. Particulars: at 1 µM.
Assay [9] concerns the target Ribosomal protein S6 kinase beta-1 (Homo sapiens) (UniProt P23443). The following applies: at 0.1 µM.
For assay [10] the target is unchanged. Particulars: at 1 µM.
Assay [11] deals with T1, 3-phosphoinositide-dependent protein kinase 1 (Homo sapiens) (UniProt O15530).
T1 sequence (whole entry): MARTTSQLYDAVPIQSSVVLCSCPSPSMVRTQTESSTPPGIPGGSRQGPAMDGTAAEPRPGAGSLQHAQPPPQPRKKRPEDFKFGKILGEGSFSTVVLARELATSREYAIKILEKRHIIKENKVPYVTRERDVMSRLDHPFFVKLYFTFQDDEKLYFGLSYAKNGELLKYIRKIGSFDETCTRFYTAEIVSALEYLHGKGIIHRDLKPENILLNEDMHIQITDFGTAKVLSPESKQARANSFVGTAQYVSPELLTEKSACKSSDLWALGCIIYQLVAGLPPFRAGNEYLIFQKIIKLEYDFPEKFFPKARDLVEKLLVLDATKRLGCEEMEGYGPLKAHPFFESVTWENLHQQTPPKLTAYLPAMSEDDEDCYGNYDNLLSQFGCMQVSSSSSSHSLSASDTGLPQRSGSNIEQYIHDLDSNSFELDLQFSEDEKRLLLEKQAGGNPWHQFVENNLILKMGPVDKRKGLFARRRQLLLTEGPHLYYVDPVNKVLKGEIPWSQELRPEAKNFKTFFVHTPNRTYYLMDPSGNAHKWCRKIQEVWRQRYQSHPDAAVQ
Particulars: at 0.1 µM.

Assay [12] deals with cAMP-dependent protein kinase catalytic subunit alpha (Homo sapiens) (UniProt P17612). Particulars: at 0.1 µM.
Assay [13] shares this target. The following applies: at 1 µM.
Assay [14] addresses Protein kinase C alpha type (Homo sapiens) (UniProt P17252). The following applies: at 0.1 µM.
The target is the same in assay [15]. The following applies: at 1 µM.
Assay [16] has as its target Protein kinase C beta type (Homo sapiens) (UniProt P05771). The following applies: at 0.1 µM.
Assay [17] has the same target. The following applies: at 1 µM.
For assay [18], the target named is Protein kinase C eta type (Homo sapiens) (UniProt P24723). The following applies: at 0.1 µM.
For assay [19] the target is unchanged. Particulars: at 1 µM.
Assay [20] addresses Protein kinase C gamma type (Homo sapiens) (UniProt P05129). The following applies: at 0.1 µM.

Sequence of Ribosomal protein S6 kinase alpha-5 (Homo sapiens) (O75582 whole entry, looked up): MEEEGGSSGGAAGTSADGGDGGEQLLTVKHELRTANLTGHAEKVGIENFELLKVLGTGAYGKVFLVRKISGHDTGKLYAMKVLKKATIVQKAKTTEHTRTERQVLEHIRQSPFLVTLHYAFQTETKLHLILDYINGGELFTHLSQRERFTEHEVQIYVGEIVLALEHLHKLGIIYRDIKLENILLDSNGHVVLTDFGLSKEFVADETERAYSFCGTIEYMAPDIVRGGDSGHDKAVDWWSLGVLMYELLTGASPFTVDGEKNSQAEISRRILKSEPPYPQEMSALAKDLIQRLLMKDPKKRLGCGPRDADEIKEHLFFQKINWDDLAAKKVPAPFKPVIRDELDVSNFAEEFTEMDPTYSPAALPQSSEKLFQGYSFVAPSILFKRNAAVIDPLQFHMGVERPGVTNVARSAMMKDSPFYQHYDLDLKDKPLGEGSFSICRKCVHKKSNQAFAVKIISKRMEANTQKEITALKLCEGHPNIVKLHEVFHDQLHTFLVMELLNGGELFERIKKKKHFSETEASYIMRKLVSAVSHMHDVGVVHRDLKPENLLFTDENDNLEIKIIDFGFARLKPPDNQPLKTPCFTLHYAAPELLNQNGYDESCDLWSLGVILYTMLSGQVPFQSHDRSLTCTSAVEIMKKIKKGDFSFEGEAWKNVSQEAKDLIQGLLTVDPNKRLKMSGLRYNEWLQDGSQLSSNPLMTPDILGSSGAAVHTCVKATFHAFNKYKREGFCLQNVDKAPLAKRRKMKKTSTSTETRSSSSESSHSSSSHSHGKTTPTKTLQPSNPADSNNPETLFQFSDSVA
Sequence of Ribosomal protein S6 kinase alpha-4 (Homo sapiens) (O75676 whole entry, looked up): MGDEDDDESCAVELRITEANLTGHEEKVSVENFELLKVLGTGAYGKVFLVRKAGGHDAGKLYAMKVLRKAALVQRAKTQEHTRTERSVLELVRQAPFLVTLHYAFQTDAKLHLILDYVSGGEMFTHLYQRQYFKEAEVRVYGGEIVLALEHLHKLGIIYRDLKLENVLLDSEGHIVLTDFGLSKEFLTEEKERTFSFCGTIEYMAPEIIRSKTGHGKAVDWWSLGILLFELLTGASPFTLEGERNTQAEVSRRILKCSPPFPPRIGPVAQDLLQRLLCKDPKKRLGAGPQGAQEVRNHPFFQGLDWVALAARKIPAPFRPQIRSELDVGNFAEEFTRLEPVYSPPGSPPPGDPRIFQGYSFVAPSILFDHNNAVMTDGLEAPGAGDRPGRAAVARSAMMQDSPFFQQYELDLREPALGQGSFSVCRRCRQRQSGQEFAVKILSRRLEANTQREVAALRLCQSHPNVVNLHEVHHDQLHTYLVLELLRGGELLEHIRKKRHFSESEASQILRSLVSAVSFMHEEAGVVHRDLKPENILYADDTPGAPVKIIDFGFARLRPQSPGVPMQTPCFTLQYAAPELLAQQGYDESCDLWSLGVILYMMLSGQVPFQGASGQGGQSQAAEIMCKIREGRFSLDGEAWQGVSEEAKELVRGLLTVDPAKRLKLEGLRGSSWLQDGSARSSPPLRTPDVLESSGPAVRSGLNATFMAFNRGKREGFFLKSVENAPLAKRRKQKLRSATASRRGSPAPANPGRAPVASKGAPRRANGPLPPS
Sequence of Serine/threonine-protein kinase MRCK beta (Homo sapiens) (Q9Y5S2 whole entry): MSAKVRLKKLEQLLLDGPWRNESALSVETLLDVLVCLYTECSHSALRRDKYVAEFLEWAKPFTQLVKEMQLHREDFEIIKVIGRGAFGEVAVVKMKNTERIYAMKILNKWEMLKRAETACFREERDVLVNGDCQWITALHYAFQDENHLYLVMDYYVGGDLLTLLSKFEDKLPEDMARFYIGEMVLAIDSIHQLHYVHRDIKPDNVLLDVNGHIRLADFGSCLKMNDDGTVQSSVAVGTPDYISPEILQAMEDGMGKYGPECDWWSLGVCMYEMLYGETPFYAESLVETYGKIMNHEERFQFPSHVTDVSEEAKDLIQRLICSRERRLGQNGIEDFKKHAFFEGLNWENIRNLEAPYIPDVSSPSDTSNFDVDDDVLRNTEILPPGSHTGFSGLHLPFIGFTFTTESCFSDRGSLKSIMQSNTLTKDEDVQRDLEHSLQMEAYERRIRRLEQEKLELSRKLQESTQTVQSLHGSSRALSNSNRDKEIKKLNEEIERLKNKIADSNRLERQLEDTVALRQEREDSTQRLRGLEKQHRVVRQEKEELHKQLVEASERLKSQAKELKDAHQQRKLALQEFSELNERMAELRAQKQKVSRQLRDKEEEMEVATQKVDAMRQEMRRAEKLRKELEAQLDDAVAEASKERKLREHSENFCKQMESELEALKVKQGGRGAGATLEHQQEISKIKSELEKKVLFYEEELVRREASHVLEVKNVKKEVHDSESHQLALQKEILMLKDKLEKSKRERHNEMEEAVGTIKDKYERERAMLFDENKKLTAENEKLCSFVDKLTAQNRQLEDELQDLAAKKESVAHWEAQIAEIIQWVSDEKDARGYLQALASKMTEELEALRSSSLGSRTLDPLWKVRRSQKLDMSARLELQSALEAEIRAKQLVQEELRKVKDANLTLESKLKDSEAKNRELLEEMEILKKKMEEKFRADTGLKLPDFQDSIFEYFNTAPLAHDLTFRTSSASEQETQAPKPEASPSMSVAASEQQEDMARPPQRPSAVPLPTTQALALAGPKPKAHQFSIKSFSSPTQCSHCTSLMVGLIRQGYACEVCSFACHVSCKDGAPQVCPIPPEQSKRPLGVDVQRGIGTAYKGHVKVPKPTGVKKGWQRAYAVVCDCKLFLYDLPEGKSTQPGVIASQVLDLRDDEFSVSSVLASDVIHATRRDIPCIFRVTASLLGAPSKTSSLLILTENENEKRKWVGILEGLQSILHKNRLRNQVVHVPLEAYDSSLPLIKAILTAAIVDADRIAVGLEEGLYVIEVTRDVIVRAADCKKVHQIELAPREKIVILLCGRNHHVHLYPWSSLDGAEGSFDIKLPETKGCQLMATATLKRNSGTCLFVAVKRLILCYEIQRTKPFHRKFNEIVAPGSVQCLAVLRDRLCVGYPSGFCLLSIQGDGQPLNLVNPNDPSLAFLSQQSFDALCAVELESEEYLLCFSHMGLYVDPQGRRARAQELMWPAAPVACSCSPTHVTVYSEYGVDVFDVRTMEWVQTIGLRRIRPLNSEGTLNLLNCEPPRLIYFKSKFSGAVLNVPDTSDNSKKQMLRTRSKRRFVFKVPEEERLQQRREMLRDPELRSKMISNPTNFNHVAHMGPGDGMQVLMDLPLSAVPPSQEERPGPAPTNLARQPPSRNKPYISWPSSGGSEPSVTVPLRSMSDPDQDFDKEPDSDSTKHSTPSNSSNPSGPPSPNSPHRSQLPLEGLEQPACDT
Sequence of Protein kinase C eta type (Homo sapiens) (P24723 whole entry): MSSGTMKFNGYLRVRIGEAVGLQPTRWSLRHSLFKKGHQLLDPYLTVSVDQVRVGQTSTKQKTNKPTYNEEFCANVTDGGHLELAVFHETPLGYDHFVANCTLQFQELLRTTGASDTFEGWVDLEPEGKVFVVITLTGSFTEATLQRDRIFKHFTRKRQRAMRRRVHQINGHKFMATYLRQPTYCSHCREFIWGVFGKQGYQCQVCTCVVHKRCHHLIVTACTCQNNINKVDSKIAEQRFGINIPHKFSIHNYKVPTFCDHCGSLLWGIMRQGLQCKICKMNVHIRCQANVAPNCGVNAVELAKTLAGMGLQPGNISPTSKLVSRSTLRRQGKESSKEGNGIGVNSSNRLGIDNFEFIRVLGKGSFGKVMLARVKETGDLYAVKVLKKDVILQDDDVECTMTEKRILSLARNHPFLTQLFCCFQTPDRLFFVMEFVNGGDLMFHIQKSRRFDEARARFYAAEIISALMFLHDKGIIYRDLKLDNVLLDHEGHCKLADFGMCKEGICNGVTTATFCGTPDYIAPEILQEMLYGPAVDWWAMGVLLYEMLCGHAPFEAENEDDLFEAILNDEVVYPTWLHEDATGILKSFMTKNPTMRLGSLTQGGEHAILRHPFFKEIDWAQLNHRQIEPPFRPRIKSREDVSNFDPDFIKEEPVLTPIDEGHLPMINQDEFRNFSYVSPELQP
Sequence of Ribosomal protein S6 kinase beta-1 (Homo sapiens) (P23443 whole entry, looked up): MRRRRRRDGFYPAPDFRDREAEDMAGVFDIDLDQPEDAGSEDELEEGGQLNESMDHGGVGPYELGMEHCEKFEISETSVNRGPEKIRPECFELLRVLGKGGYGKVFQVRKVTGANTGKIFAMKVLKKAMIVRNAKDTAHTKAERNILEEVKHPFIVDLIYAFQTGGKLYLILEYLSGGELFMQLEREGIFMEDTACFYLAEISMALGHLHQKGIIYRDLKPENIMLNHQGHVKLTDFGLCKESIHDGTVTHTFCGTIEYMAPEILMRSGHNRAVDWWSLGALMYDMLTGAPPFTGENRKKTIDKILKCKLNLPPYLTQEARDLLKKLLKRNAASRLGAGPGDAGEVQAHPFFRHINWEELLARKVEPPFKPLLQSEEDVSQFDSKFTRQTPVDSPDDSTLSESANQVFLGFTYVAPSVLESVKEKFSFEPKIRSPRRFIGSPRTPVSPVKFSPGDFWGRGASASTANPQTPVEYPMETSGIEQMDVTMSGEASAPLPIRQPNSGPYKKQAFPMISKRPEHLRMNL

On to `COc1ccc(-c2oc3ncnc(N)c3c2-c2ccc(NC(=O)Nc3cc(C(F)(F)F)ccc3F)cc2)cc1`, for which the inhibition came to 0.52% in assay [1]; 6.52% in [2]; 0.63% in assay [3]; 1.86% in assay [4]; 5.16% in assay [5]; 16.1% in assay [6]. Moreover, the inhibition was determined as 4.9% in assay [7]; 24.2% in assay [8]; 11.7% in assay [9]; 68.2% in assay [10]; 1.13% in [11]; 3.34% in [12]. The inhibition in assay [13] was 4.14%; in [14], 0.71%; in [15] it was 1.62%; in assay [16] it was 3.38%; in assay [17], 6.16%; in [18], 6.58%. In addition, the inhibition in [19] is 5.99%; in [20] it was 1.64%.

Consider `Cc1ccc2c(-c3ccnc(Nc4ccccc4)n3)c(-c3ccc(F)cc3)nn2n1`, for which the inhibition in [1] was 1.01%; in [2], 7.71%; in [3] it was 1.04%; in assay [4] it was 1.94%; in [5], 3.46%; in assay [6] it was 3.65%. The inhibition in [7] was 0.97%; in assay [8], 3.78%; in [9], 1.87%; in assay [10] it was 3.16%; in [11], 2.18%; in [12], 1.83%. The inhibition in [13] is 4.25%; in assay [14] it was 1.15%; in assay [15], 11.3%; in [16], 1.13%; in assay [17] it was 6.49%; in assay [18], 0.7%. The inhibition in [19] came out at 1.97%; in assay [20], 2.27%.

Take `CCn1c(-c2nonc2N)nc2c(C#CC(C)(C)O)ncc(OC3CCNCC3)c21`: the inhibition turned out to be 8.47% in assay [1]; 33.8% in assay [2]; 2.8% in assay [3]; 22.5% in assay [4]; 2.46% in assay [5]; 11.8% in assay [6]. The inhibition in [7] was 3.66%; in assay [8] it was 14.9%; in assay [9], 4.92%; in [10], 26.5%; in assay [11], 2.52%; in [12] it was 62.4%. Besides, the inhibition in assay [13] stood at 89.9%; in assay [14], 3.68%; in assay [15], 30.4%; in assay [16], 41.8%; in assay [17], 73.2%; in assay [18], 89.7%. The inhibition was 99.9% in assay [19] and 35.1% in assay [20].

Consider `Nc1nc(-c2cccc(Cl)c2)c(-c2ccc3ncccc3n2)s1`, for which the inhibition was -0.36% in assay [1]; 5.58% in [2]; -0.33% in assay [3]; 0.87% in [4]; 9.72% in [5]; 9.28% in assay [6]. Also, the inhibition worked out at 2.91% in assay [7]; 3.45% in [8]; 1.21% in [9]; 3.77% in assay [10]; 0.49% in [11]; 2.34% in assay [12]. Besides, the inhibition in assay [13] worked out at 4.12%; in [14], 1.05%; in assay [15], 1.4%; in assay [16], 2.33%; in [17], 4.87%; in assay [18], 5.47%. Moreover, the figures for the inhibition in assay [19] and in assay [20] were 7.42% and 1.18%, respectively.

For the molecule `COc1cc(/C=N/Nc2ncnc3[nH]ncc23)ccc1O`, the inhibition came to 0.11% in [1]; 2.49% in assay [2]; 0.6% in assay [3]; 1.83% in assay [4]; 4.13% in [5]; 13.9% in assay [6]. For the same molecule, the inhibition in assay [7] is 2.93%; in [8], 8.42%; in assay [9], 3.45%; in assay [10], 21.4%; in assay [11], 2.95%; in assay [12] it was 1.43%. In addition, the inhibition is 5.96% in assay [13]; 0.03% in [14]; 3.59% in [15]; -0.06% in [16]; 4.56% in [17]; 0.97% in assay [18]. The inhibition is 7.35% in assay [19] and 2.16% in assay [20].

For the molecule `c1ccc(COc2ccc(Nc3ncnc4ccc(-c5ccco5)cc34)cc2)cc1`, the inhibition in [1] is -3.21%; in assay [2], -2.24%; in [3], 0.9%; in assay [4] it was -0.9%; in [5], 0.07%; in assay [6], -1.17%. The inhibition in assay [7] came to 2.09%; in assay [8] it was 1.67%; in assay [9], 0.5%; in assay [10], 0.07%; in assay [11], 0.07%; in assay [12] it was 1.25%. For the same molecule, the inhibition in assay [13] is 1.55%; in assay [14], -0.04%; in [15], 0.05%; in assay [16] it was -0.86%; in assay [17], -0.3%; in assay [18] it was 0.37%. Also, the inhibition was determined as 0.45% in assay [19] and 0.73% in assay [20].

In the case of `Cc1cccc(Nc2ncc(-c3ccccc3)o2)c1`, the inhibition was found to be 7.36% in [1]; 8.12% in assay [2]; 0.54% in assay [3]; 4.56% in assay [4]; 2.55% in [5]; 6.07% in [6]. The inhibition is 1.23% in assay [7]; 8.07% in assay [8]; 1.43% in [9]; 3.89% in assay [10]; 1.5% in assay [11]; 12.6% in assay [12]. Moreover, the inhibition in [13] was found to be 13.8%; in [14] it was 0.24%; in assay [15], 3.41%; in [16], 3.52%; in assay [17], 5.79%; in assay [18], 2.87%. The inhibition in assay [19] was 0.87%; in [20], 3.99%.
